Pf Dd2 inh – inhibitors of Plasmodium falciparum Dd2 growth. Potency, µM (titrated, usually from 28.9 µM), for inactives: top-dose activity, negative = inhibition, hits mostly inhibitors. P. falciparum Dd2 growth, SYBR Green, 72 h. hit rate 4.3% among 120,000; active means well fitted inhibition curve with a large enough effect;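 further: plate controls were DMSO vehicle for no effect and reference drug for full effect; nearly all actives have a fitted effect of over 65% in size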
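Readout: SYBR Green fluorescence, 485 nm excitation, 535 nm emission, after ~16 h lysis at 37C. Before that, Dd2-infected red cells (2.5% hematocrit) grew 72 h with compound, 29 uM top final concentration.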
The depositor's hits bear a star; [ ] = remark or other dose. Many of the other results were omitted from the sample, so hits are more common in it than they were. Potency means the concentration at half of the fitted maximal effect.

Screening CCOC(=O)C1(Cc2ccccc2C)CCCN(C(=O)c2cc[n+]([O-])cc2)C1 (configuration not stated) returned Pf Dd2 inh -21%.
For CN(C)C[C@@H]1CN(S(C)(=O)=O)C[C@H]1NC(=O)CCc1c[nH]c2ccccc12 the results were Pf Dd2 inh 13%.
For CCNC(=O)[C@@H]1C[C@@H](O)CN1C1CCN(C(=O)c2cccc(OC)c2)CC1 the results were Pf Dd2 inh -11%.
For COc1ccc(-c2nc(C3CC3)nc3c2CCN(Cc2ccc(C#N)cc2)CC3)cc1 the results were Pf Dd2 inh 7.9µM*.
`CCN(CC)c1cc(CCC(=O)NCCCN2CCN(C)CC2)ccn1` gave Pf Dd2 inh 13%.
Screening O=C(CCc1ccccc1)N1CCN(C(=O)c2nnn3c2COC(c2ccccc2)C3)CC1 (configuration not stated) returned Pf Dd2 inh -7%.
Cc1ccc(NC(=O)N2C[C@@H](F)C[C@H]2C(=O)N2CCc3ccccc3C2)cc1Cl was read as Pf Dd2 inh 3%.
For COCC(=O)NC1CCC12CCNCC2 (configuration not stated) the results were Pf Dd2 inh -7%.
O=C(NCCCn1ccnn1)c1cccc(S(=O)(=O)N2CCOCC2)c1 was read as Pf Dd2 inh 1%.
`Cc1cc2oc(=O)c(CC(=O)O)c(C)c2c2occ(-c3ccccc3)c12` gave Pf Dd2 inh -14%.
Cc1noc2c(NCCCn3ccnc3)cc(-c3ccc(Cl)cc3)nc12 was read as Pf Dd2 inh 4.5µM*.
Screening CC[C@H]1CN(C(=O)c2ccnc(Cl)c2)CC[C@H]1CC(=O)N1CCC(C(N)=O)CC1 returned Pf Dd2 inh 11%[44.1 µM].
For CC(C)C(=O)NCc1ccc(C(=O)N2CCC3(CCNCC3)CC2)cc1 the results were Pf Dd2 inh -15%.
Screening COCCNC(=O)[C@@H]1C[C@H](Oc2cccnc2)CN1C(=O)c1sc(C)nc1C returned Pf Dd2 inh 22%.
Screening COc1ccc(CC(=O)NCC(c2ccc(Cl)cc2)N2CCOCC2)cc1 (configuration not stated) returned Pf Dd2 inh 49%[0.594 µM].
`CC(C)NC(=O)N1Cc2[nH]cnc2C[C@H]1c1nc(-c2ccccc2)no1` gave Pf Dd2 inh inactive.
`COc1ccc(C(=O)NC(C(=O)N2CCCC2)C2CCN(C(=O)c3ccccc3)CC2)cc1` (configuration not stated) gave Pf Dd2 inh -22%.
Screening CCCNC(=O)CCSc1nc(-c2ccc3c(c2)OCO3)cc(C(F)(F)F)n1 returned Pf Dd2 inh 5µM*.
`CN(C)Cc1cn([C@H]2CO[C@H]3[C@@H]2OC[C@H]3OC(=O)Nc2cccc(C(F)(F)F)c2)nn1` gave Pf Dd2 inh 4%[44.1 µM].
`Cc1ccc(S(=O)(=O)c2nc(S(=O)(=O)c3ccc(C)cc3)c(NC(C)C)s2)cc1` gave Pf Dd2 inh -11%.
`CC1CN2CC(O)CC2CN1` (configuration not stated) gave Pf Dd2 inh 15%[76.6 µM].
`Cc1nc(N(C)C)ncc1C(=O)N1CCC(C(=O)NCc2ccccn2)CC1` gave Pf Dd2 inh -16%.
`COc1ccc(O[C@H]2COCCN(S(=O)(=O)c3ccc(F)cc3)C2)cc1` gave Pf Dd2 inh -17%[44.1 µM].
For O=C(NCCn1ccnc1-c1cc2n(n1)CCNC2)c1ccncc1 the results were Pf Dd2 inh 15%.
CCN1c2ccccc2-n2cccc2C12CCN(C(=O)Nc1ccccc1C(F)(F)F)CC2 was read as Pf Dd2 inh 2.8µM*.
COc1ccccc1-c1cnc(NC(=O)c2cccnc2)c2c1CCO2 was read as Pf Dd2 inh 20%[44.1 µM].
Screening CCOC(=O)c1ccc(N2C(=O)c3n[nH]c(-c4cccs4)c3C2c2ccc(C)cc2)cc1 (configuration not stated) returned Pf Dd2 inh 49%.
Screening Cc1ncc(CC(=O)N2C[C@@H](C(=O)O)[C@H](C3CC3)C2)c(=O)[nH]1 returned Pf Dd2 inh -15%.
Screening CC(C)CN1C(=O)c2cccn2CC1C(=O)N1CCCC1 (configuration not stated) returned Pf Dd2 inh 1%.
For O=C(O)c1cc2c(s1)CCN(C(=O)c1ccc(Cl)cc1)C2 the results were Pf Dd2 inh 0%.
For CCc1ccccc1N(C)C(=O)C1CCCN(c2ncnc3c2nc2n3CCCCC2)C1 (configuration not stated) the results were Pf Dd2 inh 7.9µM*.
Cc1ccc(CN2CCC(CNC(=O)c3cc4ccc5cccnc5c4[nH]3)CC2)cc1 was read as Pf Dd2 inh 3.5µM*.
Screening CCOc1ccccc1C(=O)N[C@@H]1CN(Cc2cccnc2)C[C@H]1CN(C)C returned Pf Dd2 inh -37%.
For CCOC(=O)c1sc(N2C(=O)c3oc4ccc(F)cc4c(=O)c3C2c2cccc(OC)c2)nc1C (configuration not stated) the results were Pf Dd2 inh -32%.
Screening CN1c2cc(C(=O)NCc3cccc(Cl)c3)ccc2C(=O)N2CCCCCC21 (configuration not stated) returned Pf Dd2 inh inactive.
Screening COc1ccccc1NC(=O)Cn1c(-c2ccccc2)nc(C)cc1=O returned Pf Dd2 inh -63%.
For COc1ccccc1CC(=O)N1CCCc2ncc(C(=O)N3CCCC[C@@H]3Cc3ccccc3)cc21 the results were Pf Dd2 inh 7.9µM*.
`O=C(Nc1ccc(C2(C(=O)NCc3ccc(F)cc3Cl)CCC2)cc1)C1CC1` gave Pf Dd2 inh -4%.
Screening Cc1cc(S(=O)(=O)N2CCCC(Cn3c(C)nc4cccnc43)C2)ccc1Cl (configuration not stated) returned Pf Dd2 inh -28%.
CC(=O)N[C@H]1CC[C@]2(C)CC[C@@H](C(C)C(=O)NC3CCCCC3)[C@H](O)[C@H]2[C@@H]1C (some centres not stated) was read as Pf Dd2 inh 13%[44.1 µM].
COCCn1ncc(N2CCCC(CC(=O)NCc3ccc(F)cc3)C2)cc1=O (configuration not stated) was read as Pf Dd2 inh -5%.
Screening CC(C)(C)OC(=O)N1CCC(c2c(C(=O)N3CCN(c4ccc(Cl)cc4)CC3)cnn2-c2ccc(F)cc2F)CC1 returned Pf Dd2 inh 11µM*.
COc1ncccc1-c1cc(C(=O)NCC2CCOCC2)c2c(c1)ncn2C was read as Pf Dd2 inh -10%[44.1 µM].
COc1cccc(-c2noc(-c3ccc(NCCCSC)nc3)n2)c1OC was read as Pf Dd2 inh inactive.
Screening O=C(NC1CCCC1)N1CCC(Oc2ccccc2-c2nc(-c3ccncc3)no2)C1 (configuration not stated) returned Pf Dd2 inh -28%.
Screening Cc1ccc(S(=O)(=O)NC[C@H]2O[C@@H](CC(=O)NCc3ccc(F)cc3)[C@H](O)[C@@H]2O)cc1 returned Pf Dd2 inh 21%.
`CCCN(CC1CCOC1)S(=O)(=O)Cc1ccccc1Cl` (configuration not stated) gave Pf Dd2 inh 21%[5.79 µM].
`COc1ccc(CN2CCCc3nc(C)nc(-c4ccc(O)cc4)c3C2)cc1` gave Pf Dd2 inh -41%.
Screening COCc1cc(N2CCc3onc(-c4cccc5ccccc45)c3C2)ncn1 returned Pf Dd2 inh 14µM*.
Screening COc1cc(C(=O)N2CCC(c3nc4ccccc4s3)CC2)cc(OC)c1OC returned Pf Dd2 inh 96%.
Screening COCCn1nc2n(c1=O)CCN(C1CCSCC1)CC2 returned Pf Dd2 inh 24%.

Bioassay records as filed in PubChem BioAssay.
